Records with an inconclusive call do not appear. Calls of active or inactive are those of the source. Calls follow the shape of the dose curve; as a rule, active = well fitted curve in the direction sought with a large enough effect; inconclusive = small, poorly fitted or top-dose-only effect, or another doubt; inactive = no such curve, though single readings can be large; an effect the other way counts as inactive or inconclusive.
system: Zika virus NS2B-NS3 protease; experiment: Primary screen GU AMC qHTS for Zika virus inhibitors (AID 1347154); settings: Zika NS2B-NS3 unlinked protease, AMC fluorogenic substrate; series mostly up to 54.1 µM; activity change, negative = inhibition: at the top concentration;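 also: 0% = no-inhibitor control and -100% = no-enzyme control; nearly all actives have a fitted effect of over 70% in size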
How it was run: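 Unlinked Zika NS2B hydrophilic domain–NS3 protease complex at 25 nM in 10 mM Tris-HCl pH 8.0, 0.01% Tween 20, with an AMC peptide substrate. Fluorescence change (340/450 nm) over 15 min at room temperature, normalized to controls, fitted to 4-parameter Hill.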

SMILES | activity change, negative = inhibition | Potency
COc1cc(F)c(C(C)C)cc1-c1ccc(C(F)(F)F)cc1CN1C(=O)O[C@H](c2cc(C(F)(F)F)cc(C(F)(F)F)c2)[C@@H]1C | -3.8% (inactive) | –
CN(C)CCCNC(=O)c1ccc(-c2cc(O)c3ncccc3c2)cc1 | 3.52% (inactive) | –
O=C(NC[C@H](O)CO)c1ccncc1Nc1ccc(I)cc1F | 5.69% (inactive) | –
CC1=C(C(=O)Nc2cc3cn[nH]c3cc2F)C(c2ccc(C(F)(F)F)cc2)CC(=O)N1 (stereo not drawn) | 12% (inactive) | –
Cc1cnc(CNC(=O)c2c(=O)c3ccc(N4CCCN(C)CC4)nc3n3c2sc2ccccc23)cn1 | 5.27% [at 25.8 µM] (inactive) | –
O=C1C(c2c(O)[nH]c3ccccc23)=Nc2ccccc21 | – | inactive
O=C(O)CCC=CCC[C@@H]1[C@H](N2CCCCC2)[C@@H](O)C[C@@H]1OCc1ccc(-c2ccccc2)cc1 | 1.91% (inactive) | –
COc1ccc(-c2oc3c(CC=C(C)C)c(O)cc(O)c3c(=O)c2O)cc1 | 3.47% (inactive) | –
CC(C)CNc1ccnc(NCc2csc(-c3ccccc3)n2)n1 | -3.24% (inactive) | –
Cc1ccc(C2=Nc3ccc(Cl)cc3OC2)cc1 | -13.6% (inactive) | –
COc1ccnc(CS(=O)c2nc3ccc(OC(F)F)cc3[nH]2)c1OC (stereo not drawn) | – | inactive
Cc1cc2nc3c(=O)[nH]c(=O)nc-3n(CC(O)C(O)C(O)CO)c2cc1C (stereo not drawn) | -11.7% (inactive) | –
O=C(O)C1=CC(O)C(O)[C@H](O)C1 (stereo partly drawn) | 3.21% (inactive) | –
C=CCc1cccc(C=NNC(=O)CN2CCN(Cc3ccccc3)CC2)c1O | -6.05% (inactive) | –
C[C@H]1O[C@@H](n2cc(F)c(=O)[nH]c2=O)[C@H](O)[C@H]1O | -5.04% (inactive) | –
Nc1ccn([C@@H]2O[C@H](CO)[C@@H](O)[C@H]2O)c(=O)n1 | 18% (inactive) | –
O=C(c1ccc(C(=O)N2CCC(N3CCCC3)CC2)c(Nc2ccccc2)c1)N1CCC(N2CCCC2)CC1 | 6.91% (inactive) | –
CN[C@@H](C)[C@H]1[C@H](O)C[C@@]2(C)[C@@H]3CC[C@H]4C(C)(C)[C@@H](NC)CC[C@@]45C[C@@]35CC[C@]12C | 2.89% (inactive) | –
C#CCN(C)CC1=Cc2ccccc2Oc2ccccc21 | -19.8% (inactive) | –

SMILES | activity change, negative = inhibition | Potency
Cc1cccc(-c2[nH]c(C(C)(C)C)nc2-c2ccc3c(c2)OCO3)n1 | 0.608% (inactive) | –
COc1ccc(CCC(=O)Nc2nc3ccc(Cl)cc3s2)cc1OC | -1.31% (inactive) | –
CN(C)CCN(Cc1ccc(Cl)cc1)c1ccccn1 | 0.0014% (inactive) | –
CN1CCN(c2ncc(-c3cc(Cl)cc(Cl)c3Cl)c(N)n2)CC1 | 0.212% (inactive) | –
CC1=C(CC(=O)O)c2cc(F)ccc2C1=Cc1ccc(S(C)=O)cc1 (stereo not drawn) | -1.36% (inactive) | –
CCNC(=O)c1noc(-c2cc(C(C)C)c(O)cc2O)c1-c1ccc(CN2CCOCC2)cc1 | 5.07% (inactive) | –
CC(C)[C@H](O)C(=O)N[C@@H](C)C(=O)N[C@@H]1C(=O)N(C)CCc2ccccc21 | -0.141% (inactive) | –
CCn1c(-c2nonc2N)nc2cncc(CNC3CCNCC3)c21 | -0.745% (inactive) | –
O=C(NCCCCN1CCOCC1)c1cc2ccccc2o1 | 13.6% (inactive) | –
COc1nccc(-c2c(-c3ccc(F)cc3)ncn2C2CCNCC2)n1 | -1.07% (inactive) | –
CCOC(=O)N1c2ccc(C(F)(F)F)cc2[C@@H](N(Cc2cc(C(F)(F)F)cc(C(F)(F)F)c2)C(=O)OC)C[C@H]1CC | -1.56% (inactive) | –
Cc1ccccc1-n1c(Cn2nc(-c3cccc(O)c3)c3c(N)ncnc32)nc2cccc(C)c2c1=O | 20.1% (inactive) | –
CCCCC(C)(C)[C@H](O)C=C[C@H]1[C@H](O)CC(=O)[C@H]1CC=CCCCC(=O)O | -3.53% (inactive) | –
CCC(C)SSc1ncc[nH]1 (stereo not drawn) | -0.983% (inactive) | –
OC[C@H]1O[C@@H](OCCc2ccc(O)cc2)[C@H](O)[C@@H](O)[C@H]1O | 1.2% (inactive) | –
C[C@@H]1C[C@H]2[C@@H]3CCC4=CC(=O)C=C[C@]4(C)[C@@]3(F)[C@@H](O)C[C@]2(C)[C@@]1(O)C(=O)CO | – | inactive
COc1nc(C)cnc1NS(=O)(=O)c1cccnc1-c1ccc(-c2nnco2)cc1 | -1.53% (inactive) | –
CN1C(=O)C[C@H](C(=O)N[C@@H](Cc2cnc[nH]2)C(=O)N2CCC[C@@H]2C(N)=O)NC1=O | 1.52% (inactive) | –

system: Zika virus NS2B-NS3 protease (unlinked complex); experiment: Primary screen GU Rhodamine qHTS for Zika virus inhibitors: Unlinked NS2B-NS3 protease assay (AID 1347159); settings: Recombinant ZIKV NS2B-NS3 protease, Rhodamine110 substrate fluorescence; series mostly up to 107 µM; activity change, negative = inhibition: at the top concentration; also: % is scaled to controls: 0 for no effect and ±100 for the full control effect; nearly all actives have a fitted effect of over 60% in size
How it was run: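 A qHTS format was used, with compound concentrations ranging up to 114 microM. Each compound was preincubated with 25 nM NS2B-NS3 protease, and the substrate was then added at 1.5 microM. Curves were fitted with a 4-parameter Hill model.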

SMILES | activity change, negative = inhibition
CC1=C(C(=O)Nc2cc3cn[nH]c3cc2F)C(c2ccc(C(F)(F)F)cc2)CC(=O)N1 (stereo not drawn) | 0.938% (inactive)
Cc1cnc(CNC(=O)c2c(=O)c3ccc(N4CCCN(C)CC4)nc3n3c2sc2ccccc23)cn1 | 5.25% [at 19.1 µM] (inactive)
O=C1C(c2c(O)[nH]c3ccccc23)=Nc2ccccc21 | -16.6% [at 57.1 µM] (inactive)
CC(C)CNc1ccnc(NCc2csc(-c3ccccc3)n2)n1 | 173% (inactive)
CN[C@@H](C)[C@H]1[C@H](O)C[C@@]2(C)[C@@H]3CC[C@H]4C(C)(C)[C@@H](NC)CC[C@@]45C[C@@]35CC[C@]12C | 119% [at 19.1 µM] (inactive)
COc1ccc(CCC(=O)Nc2nc3ccc(Cl)cc3s2)cc1OC | -15% (inactive)
CCNC(=O)c1noc(-c2cc(C(C)C)c(O)cc2O)c1-c1ccc(CN2CCOCC2)cc1 | 2.32% (inactive)
CCn1c(-c2nonc2N)nc2cncc(CNC3CCNCC3)c21 | 155% (inactive)
COc1nccc(-c2c(-c3ccc(F)cc3)ncn2C2CCNCC2)n1 | 1.42% (inactive)
Cc1ccccc1-n1c(Cn2nc(-c3cccc(O)c3)c3c(N)ncnc32)nc2cccc(C)c2c1=O | 24.3% (inactive)
COc1nc(C)cnc1NS(=O)(=O)c1cccnc1-c1ccc(-c2nnco2)cc1 | 2.61% (inactive)

Reference: PubChem BioAssay (NCATS)
